Source: PubChem (Paczesny and Yang Labs, IUPUI and University of Michigan)
Only a selection was taken, and hits are over-represented in it overall.
ST2 IL33 inh: IL1RL1 inhibition. Q01638. AlphaLISA ST2-Fc/biotin-IL-33 interaction, 1 h. inhibition, % for hits at 17 µM. 78,000 compounds, 2.3% hits. AID 1259354; in the data active = inhibition above about 30%
Target sequence (Q01638 whole entry, looked up): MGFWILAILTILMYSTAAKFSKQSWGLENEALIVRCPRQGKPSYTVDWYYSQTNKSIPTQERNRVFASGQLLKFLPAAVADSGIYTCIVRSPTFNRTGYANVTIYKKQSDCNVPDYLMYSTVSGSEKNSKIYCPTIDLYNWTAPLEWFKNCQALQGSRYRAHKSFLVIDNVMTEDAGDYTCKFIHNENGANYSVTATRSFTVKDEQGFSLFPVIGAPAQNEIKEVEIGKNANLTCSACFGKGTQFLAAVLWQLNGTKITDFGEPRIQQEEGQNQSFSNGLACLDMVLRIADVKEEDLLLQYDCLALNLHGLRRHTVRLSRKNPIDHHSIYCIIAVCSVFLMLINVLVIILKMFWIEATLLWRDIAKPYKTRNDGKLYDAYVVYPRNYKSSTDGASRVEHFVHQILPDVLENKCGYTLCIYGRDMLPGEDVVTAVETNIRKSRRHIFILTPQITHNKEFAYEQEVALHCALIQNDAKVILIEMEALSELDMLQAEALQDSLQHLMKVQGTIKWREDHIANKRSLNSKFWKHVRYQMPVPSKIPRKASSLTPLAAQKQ
* = called active by the depositor; i = inactive.

SMILES | ST2 IL33 inh
CCOC(=O)c1sc(=NC(=O)c2ccc(Oc3ccccc3)cc2)n(C)c1C | i
Cc1[nH]cnc1-c1nccn1CCC(c1ccccc1)c1ccco1 (centres undefined) | i
COc1cc2ncn(C)c2cc1OC | i
CC(C)C(NS(=O)(=O)c1ccc2c(c1)oc(=O)n2C)C(=O)NCc1ccccc1Cl (centres undefined) | i
O=C(Nc1ccc([N+](=O)[O-])cc1)c1cc2ccccc2o1 | i
COc1ccc(OC)c(N/C=C(\C#N)c2nc(-c3cc4ccccc4oc3=O)cs2)c1 | 37.0%*
Cc1cccn2c(=O)c(C=Nc3cccc(Cl)c3)c(NCc3ccco3)nc12 | i
COc1cc(NC(=O)c2cccc([N+](=O)[O-])c2)c(OC)cc1Cl | i
Cc1ccc(/C=C2\N=C(c3ccc(I)cc3)OC2=O)o1 | 47.0%*
CCOC(=O)N1CCN(C(=O)c2ccc(N3CCC(NCCc4c(C)n[nH]c4C)CC3)cc2)CC1 | i
O=C(CC[C@@H]1CNC(=O)[C@@H]2C[C@H](NC(=O)Nc3ccc(F)cc3F)CN12)NCc1ccc(F)cc1 | 71.0%*
COc1cc(-c2nc(N3CCCCC3C)c3ccccc3n2)cc(OC)c1OC (centres undefined) | i
O=C(CCOc1ccccc1)NCC1OCCc2ccccc21 (centres undefined) | i
Cc1cc(CNC(=O)c2cnn(-c3nccc(-c4cc(C)sc4C)n3)c2C)on1 | 30.0%*
Cn1c(=O)c2c(nc(Oc3ccccc3)n2C)n(C)c1=O | i
CC[C@@H]1C[C@H](NC(=O)c2ccccc2)C[C@H](CCc2ccccc2)O1 | i
O=C(O)c1ccc(S(=O)(=O)c2ccccc2)cc1 | i
C=CCN1C(=O)c2ccccc2Sc2ccc(C(=O)O)cc21 | i
Cc1ccccc1-c1c(C(F)(F)F)oc2c(C)c(O)ccc2c1=O | i
C=CCn1cc(CN2CCC(c3nc(-c4ccccc4)no3)CC2)c(C)n1 | i
Cc1ccccc1CC1SC(=Nc2ccccc2)NC1=O (centres undefined) | i
Cn1c(=O)c2c(nc(NCCO)n2Cc2ccccc2F)n(C)c1=O | i
CC(=O)N1CCn2c3c(c4cc(C)ccc42)CCCC31 (centres undefined) | i
COc1cc(CN(C)C2CCN(C)CC2)cc([N+](=O)[O-])c1O | i
CCOc1cccc(/C=C/c2ccc3cccc(O)c3n2)c1OC | 54.0%*
SMILES | ST2 IL33 inh
CCc1cccc(-n2c(-c3ccco3)nc3c(cnn3-c3ccc(F)cc3)c2=O)c1 | i
CC(C)NC(=O)COc1ccc2c(c1)C(=O)CC1(CCCCC1)O2 | i
CCOc1cc(C2C3=C(Nc4c2c(=O)n(C)c(=O)n4C)c2ccccc2C3=O)ccc1O (centres undefined) | i
Brc1ccc2nc(-c3ccccn3)c(Nc3ccccc3)n2c1 | i
Cc1ccccc1CSc1nnc(Cc2cc(=O)[nH]c(=O)[nH]2)n1-c1ccccc1 | i
CCN(CC)C(=O)CNS(=O)(=O)c1ccccc1N | i
O=C(NCC1CCCO1)C1CCN(C2CCN(CC#Cc3ccccc3)CC2)CC1 (centres undefined) | i
COC(=O)C(NS(=O)(=O)c1ccc2ccccc2c1)C(O)c1ccccc1 (centres undefined) | i
COc1ccc2cc(C3CN(C(=O)C4(N)CCC4)CCO3)ccc2c1 (centres undefined) | i
Cc1noc(C)c1CCCNC(=O)c1ccc(-c2cc3ccccc3o2)nc1 | i
CCSc1nc(CC(=O)NCc2sc(C)nc2CC)cs1 | 31.0%*
CC1=CC(=NC(=NS(=O)(=O)c2ccc(C)cc2)c2ccccc2)C(C)=CC1=O | 44.0%*
COc1cc(OC)c(-c2coc3cc(OC4OC(CO)C(O)C(O)C4O)c(OC)c(O)c3c2=O)cc1O (centres undefined) | i
Cc1ncc2c(c1CNC(=O)/C=C/c1cccs1)CCN(C(=O)c1ccc(-n3cccn3)cc1)C2 | i
CCN1CCN(C(=O)CCC2CCN(C(=O)c3snnc3C)CC2)CC1 | i
CCOc1cc(/C=C2\C(=O)Nc3ccc(Br)cc32)cc(Cl)c1O | 33.0%*
COc1ccc(CCNc2oc(COc3ccccc3C)nc2C#N)cc1OC | 38.0%*
CCOc1ccc(N=c2scc(-c3ccc(C)cc3)n2C)cc1 | 43.0%*
COc1cc(C(Nc2cccc(C)n2)c2ccc3ccc(C)nc3c2O)ccc1O (centres undefined) | i
CN1C(=O)C2(CCN(C(=O)CCCn3ccnc3)CC2)c2ccccc21 | i
CCN(c1ccc(C)c(C)c1)S(=O)(=O)c1cccc2cccnc12 | i
COc1ccc(N2C(=O)S/C(=C\c3ccc(O)cc3)C2=O)cc1 | i
COc1ccc(NC(=O)N[C@H]2[C@H](O)[C@@H](N3CCC(Cc4ccccc4)CC3)[C@@H]3OC[C@H]2O3)cc1 | i
COc1ccc(CCN=CC2=C(O)CC(c3ccccc3)CC2=O)cc1OC (centres undefined) | i
O=C(c1ccc2c(c1)N(Cc1cccc(Cl)c1)C(=O)CS2)N1CCC2(CC1)OCCO2 | i
COc1cc2c(cc1OC)C(C(=O)Nc1ccc(C)c(F)c1)C(c1cccs1)N(C)C2=O (centres undefined) | i
Cc1cnc(CN(C)C(=O)CC(=O)Nc2cc(Cl)ccc2C)[nH]1 | i
CCN1C(=Nc2cccnc2)SCC1(O)c1ccccc1 (centres undefined) | 33.0%*
